High-throughput results: PubChem, several laboratories
In the library only some 4.1% were active in any assay of this set; here they are far more common.
CHT allo act = allosteric activators of human choline transporter CHT. B-score at 10 µM. CHT-expressing cells, membrane potential dye, choline EC20; hits give high values; LV-AA mutant CHT in HEK293 cells. 0.49% of 310,000 active. Q9GZV3. AID 488977;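 active = initial fluorescence not abnormally high and integrated response B-score, plate-corrected, over 3 SD above library mean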
CHT block = inhibitors of human choline transporter CHT; Q9GZV3; B-score at 10 µM; CHT-expressing cells, membrane potential dye, choline response; hits give low values; AID 488975; 0.86% of 310,000 active;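 active = B-score over 3 SD under the library average, and starting fluorescence ratio not unusually high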;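 also: choline stimulus applied at its EC90 after an EC20 pre-addition; B-score computed on integrated fluorescence ratio after choline addition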
Mot1-301 SUMO = blocks SUMOylation pathway, rescuing yeast Mot1-301 growth; S. cerevisiae Mot1-301 growth rescue, ATP luminescence, 38.5C; percent above DMSO median, 100 means doubled; growth rescue, % at 18.8 µM; 1% of 320,000 active;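 active = every valid replicate shows activation above 250% relative to neutral control wells; inactive = the rest, any valid replicate at or below 250%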;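 also: OY570 slx delta 5 strain wells were the positive control but not used for scaling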
MEKK3 PB1 HTS = MEKK3-MEK5 PB1 interaction, increase or decrease. 1.4% of 290,000 active. Q99759. binding response (% of control), % at 10 µM. bead-based flow cytometry, Alexa488-MEK5 binding to MEKK3; actives lie on both sides; 0 = blocked by unlabeled MEK5, 100 = vehicle;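 active = binding response more than 3 SD above or below the average of its plate-row segment, actives on both sides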;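 also: Alexa488 bead fluorescence after subtracting the streptavidin-only scavenger bead signal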
Target sequence (Q99759 whole entry, looked up): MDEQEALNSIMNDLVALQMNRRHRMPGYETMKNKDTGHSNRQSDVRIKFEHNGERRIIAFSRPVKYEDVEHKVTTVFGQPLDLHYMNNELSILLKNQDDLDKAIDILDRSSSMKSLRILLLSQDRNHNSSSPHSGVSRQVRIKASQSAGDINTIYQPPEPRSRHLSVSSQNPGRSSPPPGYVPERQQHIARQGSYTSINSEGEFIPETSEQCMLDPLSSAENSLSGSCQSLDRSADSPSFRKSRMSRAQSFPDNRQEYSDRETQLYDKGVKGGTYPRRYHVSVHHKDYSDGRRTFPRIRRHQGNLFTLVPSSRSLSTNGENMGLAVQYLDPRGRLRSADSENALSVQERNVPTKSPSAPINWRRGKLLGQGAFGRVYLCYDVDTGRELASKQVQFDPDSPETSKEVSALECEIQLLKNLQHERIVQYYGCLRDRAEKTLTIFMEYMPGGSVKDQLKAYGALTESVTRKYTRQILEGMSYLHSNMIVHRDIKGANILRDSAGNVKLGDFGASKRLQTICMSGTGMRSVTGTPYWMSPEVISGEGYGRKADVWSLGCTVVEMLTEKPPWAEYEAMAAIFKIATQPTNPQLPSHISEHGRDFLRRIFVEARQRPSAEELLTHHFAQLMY
MEKK2wt PB1 HTS = raises or lowers MEK5 binding to wildtype human MEKK2 PB1 domain | Q9Y2U5 | bead flow cytometry, Alexa488-MEK5 binding to MEKK2 WT; actives lie on both sides | binding response (% of control), % at 10 µM | 1.1% of 290,000 active | AID 1531; in the data active = binding response below about 67% or above about 130%
MEKK2 mut-MEK5 = signal of MEK5 binding to mutant human MEKK2 PB1 domain; bead flow cytometry, Alexa488-MEK5 binding to MEKK2 mutant; 0.35% of 290,000 active; percent response, % at 10 µM; in the data active = percent response above about 24%, passing the limit was not always enough
CHT inh conf = confirmation of human choline transporter CHT inhibitors. shares compounds with CHT block. CHT-expressing cells, choline membrane potential dye; LV-to-AA substituted CHT, HEK293 cells. CHT activity remaining % of control (hits give low values), % at 10 µM. 70% of 2,400 active;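 active = choline transporter activity left, mean of duplicates at 10 µM, below buffer-only control mean minus 3 SD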;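 also: depolarization triggered by choline at its EC90 following an EC20 pre-addition; 0% = hemicholinium-3 full block and 100% = buffer-only control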
HEK293 CHT ctr = activity in parental HEK293 cells lacking CHT; shares compounds with CHT block; membrane potential dye, choline response; active = decrease or increase beyond buffer ±3SD; membrane potential ratio readout (active if shifted either direction beyond buffer ±3SD; no single direction) at 10 µM; 4% of 2,400 active; AID 493222;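 also: parental cells lack the transporter so any hit is non-specific; ratio is peak minus trough fluorescence over baseline after EC90 choline challenge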
* = called active by the depositor; i = inactive; x = no result shown.

SMILES | CHT allo act | CHT block | Mot1-301 SUMO | MEKK3 PB1 HTS | MEKK2wt PB1 HTS | MEKK2 mut-MEK5 | CHT inh conf | HEK293 CHT ctr
CC(=O)N(C)c1ccc(OCC(O)CN(Cc2ccco2)S(=O)(=O)c2ccc(C)cc2)cc1 (configuration not stated) | i | i | -4.3 | 93.0 | 91.0 | 0.0 | x | x
Cc1ccccc1N/N=C/c1c(C)nc2ccccn12 | i | -12.6* | 21.7 | 98.0 | 104.0 | 4.0 | i | i
CC1(C)COCN1S(=O)(=O)c1ccc(C(=O)Nc2nnc(-c3ccc(Cl)s3)o2)cc1 | i | -5.78* | -9.8 | x | x | x | 50.1%* | i
Cc1cccc(-c2nc(CN3CCCC(C(=O)NC4CCCC4)C3)c(C)o2)c1 (configuration not stated) | i | -5.1* | -9.4 | 102.0 | 107.0 | 2.0 | i | i
Cc1cc(=O)[nH]c(SCC(=O)Nc2ccc(F)cc2)c1C#N | i | -10.2* | 10.9 | 100.0 | 95.0 | -11.0 | 62.2%* | i
CCc1nnc(NS(=O)(=O)c2ccc(NC(=O)c3ccc(Br)cc3)cc2)s1 | i | -6.69* | 144.6 | 107.0 | 105.0 | 4.0 | 36.4%* | i
O=C1C2C(C(=O)N1/N=C/c1cc(Br)cc([N+](=O)[O-])c1O)C1C=CC2C12CC2 (configuration not stated) | i | -7.57* | 2.4 | 99.0 | 105.0 | 10.0 | 43.4%* | i
O=C(NCc1ccccn1)C(C(=O)c1cccc([N+](=O)[O-])c1)n1cc(Cl)ccc1=O (configuration not stated) | i | i | 32.8 | 81.0 | 86.0 | -2.0 | x | x
O=c1[nH]c(/C=C\c2ccc(O)cc2)nc(O)c1[N+](=O)[O-] | i | i | 0.1 | 100.0 | 101.0 | 7.0 | x | x
CCC(c1nnnn1Cc1cccs1)N1CCN(C2CCCC2)CC1 (configuration not stated) | i | i | -3.1 | 104.0 | 107.0 | 6.0 | x | x
CC(C)NCC(O)c1ccc(O)c(O)c1 (configuration not stated) | i | -6.43* | -4.4 | 97.0 | 99.0 | 5.0 | 30.2%* | i
OCC[C@H]1C[C@@H](O)[C@H](O)[C@@]2(CCCCO2)O1 | i | i | 53.9 | 106.0 | 101.0 | 2.0 | x | x
Cc1ccc(C(=O)NC2CCCCC2)cc1S(=O)(=O)N1CCCC1 | i | -5.98* | -4.7 | 96.0 | 93.0 | -1.0 | 60.8%* | i
C=CCn1c(SCC(=O)Nc2ccc3c(c2)OCO3)nnc1-c1ccccc1OC | i | i | -2.8 | 111.0 | 106.0 | 13.0 | x | x
COc1ccc(C(O)(C(C)C)C(CN2CCOCC2)c2ccccc2)cc1 (configuration not stated) | i | i | -7.4 | 107.0 | 111.0 | 5.0 | x | x
Cc1cc(C)cc(NC(=O)CCc2c(C)nn(-c3ccc(N4CCCCC4)nn3)c2C)c1 | i | i | 9.1 | 102.0 | 106.0 | 1.0 | i | i
CCN1C(=O)[C@H]2[C@@H](c3ccc(C)cc3)N3C(=O)N(c4ccc(OC)cc4)C(=O)[C@@]3(CC)[C@H]2C1=O | i | i | 3.1 | x | x | x | x | x
Cc1nc2c(s1)sc1ccccc12 | i | i | 7.5 | 103.0 | 101.0 | -1.0 | x | x
Cc1cccc(N2CCN(C3CCCCC3NS(=O)(=O)c3ccccc3)CC2C)c1 (configuration not stated) | i | i | -20.3 | 95.0 | 95.0 | -2.0 | x | x
CC(C)Sc1nc2c(c(=O)[nH]1)C(c1cccs1)C1=C(CC(C)(C)CC1=O)N2 (configuration not stated) | i | -5.78* | -5.8 | 102.0 | 97.0 | -1.0 | i | i
Cc1ccccc1NC(=O)N1CCc2ccccc2C1 | i | -5.57* | -2.5 | 119.0 | 117.0 | -1.0 | i | i
CC(C)(C)OC(=O)NCCc1nnc(SCc2ccc(Cl)cc2)o1 | i | -6.15* | -5.0 | 101.0 | 102.0 | -1.0 | 65.2%* | i
CCCNC(=O)c1ccccc1NC(=O)c1ccc2c(c1)NC(=O)C(C)S2 (configuration not stated) | i | -5.89* | 1.1 | 94.0 | 94.0 | 2.0 | 65.2%* | i
CCCNS(=O)(=O)c1cccc(C(=O)NC2CCCc3ccccc32)c1 (configuration not stated) | i | -12.2* | -15.7 | 97.0 | 93.0 | -7.0 | 19.9%* | i
Cc1ccc(NC(=O)CNC(=O)c2cccc(Cl)c2)nc1 | i | -6.19* | 32.9 | x | x | x | 26.0%* | i
SMILES | CHT allo act | CHT block | Mot1-301 SUMO | MEKK3 PB1 HTS | MEKK2wt PB1 HTS | MEKK2 mut-MEK5 | CHT inh conf | HEK293 CHT ctr
Cc1ccc(S(=O)(=O)Oc2ccc(/C=C3/C(=N)N4C(=NC3=O)SN=C4S(C)(=O)=O)cc2)cc1 | i | -6.13* | 5.3 | 95.0 | 88.0 | -13.0 | 47.7%* | i
Cc1ccc2c(c1)c1nnc(SCC(=O)Nc3ccc(N(C)C)cc3)nc1n2CC(=O)O | i | i | -5.2 | 104.0 | 121.0 | 19.0 | x | x
C=CCNC(=O)/C(=C\c1ccc([N+](=O)[O-])cc1)NC(C)=O | i | -7.59* | 115.9 | 99.0 | 98.0 | 2.0 | i | i
CC(=O)OCC1(C)CN(c2ccccc2)NC1=O (configuration not stated) | i | i | 70.0 | 101.0 | 100.0 | 0.0 | x | x
COc1ccc(C2C(CC(=O)O)=C(Nc3ccccc3)C(=O)N2c2ccccc2)cc1 (configuration not stated) | i | i | -6.1 | 100.0 | 97.0 | -5.0 | x | x
COc1ccc(/C=C\C(=O)NCC(=O)N/N=C/c2ccc(O)cc2O)cc1 | i | -5.47* | -14.3 | 100.0 | 98.0 | 2.0 | i | i
CC(NS(=O)(=O)c1ccccc1)C(=O)Nc1ccc2c(c1)OCCO2 (configuration not stated) | i | i | 4.8 | 105.0 | 110.0 | 10.0 | x | x
C=CCn1c(SCC(=O)c2ccc(OC)cc2)nnc1-c1ccc2c(c1)OCO2 | i | -14.7* | i | 98.0 | 99.0 | -4.0 | i | i
N#C/C(=N\Nc1cccc([N+](=O)[O-])c1)C(=O)c1ccc(Br)cc1 | i | -10* | -15.6 | 71.0 | 66.0 | -9.0 | 63.4%* | i
Cc1ccc(S(=O)(=O)N2CCN(S(=O)(=O)N3CCCCC3)CC2)cc1 | i | i | -4.4 | 107.0 | 118.0 | 4.0 | x | x
COCCNC(=O)C1CC(c2ccccc2C(F)(F)F)=NO1 (configuration not stated) | i | i | -22.2 | x | x | x | x | x
O=C(c1cn(-c2ccccc2)nc1-c1ccc(Cl)cc1)N1CCOCC1 | i | -5.56* | 331.1* | 119.0 | 104.0 | 1.0 | 58.7%* | i
O=C(Nc1cc(S(=O)(=O)N2CCCCC2)ccc1O)c1ccccc1NS(=O)(=O)c1ccc(F)cc1 | i | -5.44* | 1.7 | 100.0 | 100.0 | 1.0 | 26.5%* | i
